Screening results: PubChem, National Center for Advancing Translational Sciences (NCATS)
Hits are enriched below; roughly 6.6% of the tested compounds scored in any of these assays.
HT1080NT lethal – kills 2HG-producing HT-1080-NT fibrosarcoma cells. HT-1080-NT fibrosarcoma viability, CellTiter-Glo ATP luminescence, 48 h. Potency, µM (titrated, usually from 46.1 µM), without a hit: at the top dose activity, negative = less viability, hits mostly cytotoxic. hit rate 1.6% among 360,000;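 note: NT is the 2HG producing partner of a matched IDH1 knockdown line; 0% = DMSO-treated cells and -100% = media-only wells without cells; nearly all actives have a fitted effect of over 55% in size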
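Viability by CellTiter-Glo luminescence after 48 h compound exposure at 37C of HT-1080-NT cells (750/well, RPMI, 5% FBS). % activity scaled between DMSO wells and medium-only wells, then curve-fitted and categorized by curve class.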
HepG2 tox – HepG2 cytotoxicity, counter-screen for TGF-b inhibitors | HepG2 CAGA-GFP viability, ATP luminescence, 18 h | Potency, µM (doses to about 46.1 µM), for the others: at the top dose activity change, negative = cytotoxicity, usual class: cytotoxic | hit rate 0.76% among 410,000 | AID 588856
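HepG2 CAGA-GFP cells (1000/well, DMEM with 1% FBS) received compound, then TGF-beta at 500 pg/mL final, and were incubated 18 hours at 37 degrees C. Viability was read by CellTiter-Glo luminescence. Media-only wells were set as complete cell-killing and DMSO as no toxicity.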
KB-3-1 tox – kills parental KB-3-1 adenocarcinoma cells. AID 1347075. hit rate 1.4% among 400,000. Potency, µM (series often up to 46.1 µM), actives largely listed as cytotoxic. KB-3-1 viability, CellTiter-Glo ATP luminescence, 72 h; note: % is set by controls: 0 for no effect and ±100 for the full control effect; nearly all actives have a fitted effect of over 60% in size
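Screening of KB-3-1 cells (DMEM, 10% FBS, phenol-red free) ran from lowest to highest compound concentration; after 72 h at 37 °C viability was read luminescently and curves fitted.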
KB-V1 MDR tox – kills drug-selected multidrug resistant KB-V1 cells | KB-V1 MDR cells viability, CellTiter-Glo, 72 h | Potency, µM (titrated, usually from 46.1 µM), actives largely listed as cytotoxic | hit rate 3.4% among 400,000 | AID 1347076; note: % is set by controls: 0 for no effect and ±100 for the full control effect; nearly all actives have a fitted effect of over 60% in size
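Following 72 h at 37 degrees C with compound, KB-V1 cell viability was read by CellTiter-Glo luminescence, medium being phenol-red-free DMEM plus 10% FBS; concentration-response parameters came from normalized, curve-fitted qHTS data.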
HT1080 IDH1KD tx – kills HT-1080 cells with IDH1 knockdown; HT-1080 IDH1 knockdown viability, ATP luminescence, 48 h; Potency, µM (highest dose often 46.1 µM), without a hit: at the top dose activity, negative = toxicity, most hits filed as cytotoxic; hit rate 2% among 360,000; AID 686971;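 note: 0% = DMSO wells and -100% = cell-free medium wells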
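Luminescent ATP read-out (CellTiter-Glo, 10 min at room temperature) after 48 h compound exposure at 37 °C gave viability of IDH1-knockdown HT-1080 cells. Activity was normalised to DMSO and cell-free wells, then fitted as concentration-response curves.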
TGFb inhibitor – TGF-b pathway inhibition; Potency, µM (series often up to 46.1 µM), for the others: at the highest dose activity, negative = inhibition, usual class: inhibitors; HepG2 CAGA-GFP TGF-b/SMAD3 reporter, GFP fluorescence, 18 h; TGF-beta stimulated, 500 pg/mL final; hit rate 1.2% among 410,000; note: % is set by controls: 0 for no effect and ±100 for the full control effect; nearly all actives have a fitted effect of over 65% in size
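Inhibition of TGF-beta-driven CAGA-GFP reporter expression in HEPG2 cells is measured by cellular GFP fluorescence after 18 h stimulation with 500 pg/mL recombinant TGF-beta in 1% FBS medium at 37 degrees C.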
Numbers without * were called inactive; i = inactive; u = inconclusive; x = no result given; ! = not confirmed by another sample. Calls come from the whole dose curve; as a rule, active = well fitted curve in the direction sought with a large enough effect; inconclusive = small, poorly fitted or top-dose-only effect, or another doubt; inactive = no such curve, though single readings can be large; an effect the other way counts as inactive or inconclusive. Potency is the fitted concentration of half-maximal effect.

SMILES	HT1080NT lethal	HepG2 tox	KB-3-1 tox	KB-V1 MDR tox	HT1080 IDH1KD tx	TGFb inhibitor
COc1cc(/C=N/Nc2nc3c(c(=O)n(C)c(=O)n3C)n2Cc2ccccc2)ccc1OC(=O)c1ccco1	0%	-48%	u	9.2µM*	1%	-2%
CCCCOc1ccc(CC(=O)N(C)OC)cc1	x	4%	i	i	x	26%
O=C(NCc1ccco1)c1ccc(COc2cccc3ccccc23)cc1	3%	-19%	i	21µM*	-1%	-14%
Cc1cc(C)cc(C(=O)NCC(=O)N2CCN(C(c3ccccc3)c3ccccc3)CC2)c1	u	6%	u	18µM*	u	-20%
COc1ccccc1/C=C/C(=O)Nc1cccnc1Cl	4%	-54%	i	i	8%	-26%
CCCC1(c2ccccc2)NC(=O)N(CC(=O)Nc2sc(-c3ccccc3)cc2C(=O)OCC)C1=O (configuration not stated)	16µM*	2%	u	u	12µM*	-4%
COc1cc(/C=C/c2nc(C#N)c(N3CCN(C)CC3)o2)cc(OC)c1OC	x	-13%	x	x	x	0%
CCN1C(=O)[C@H]2[C@@H](c3ccc(-c4ccc(Cl)c(Cl)c4)c(OC)c3)N3CCCC[C@@]3(C(=O)OC)[C@H]2C1=O	-2%	-23%	21µM*	u	-20%	u
NC(=S)n1[nH]c(-c2ccc([N+](=O)[O-])cc2)c(N=Nc2ccc(Cl)cc2)c1=O	2.6µM*	2.5µM*	18µM*	i	4.1µM*	2.5µM*
O=C(CN1C(=O)NC2(CCc3ccccc32)C1=O)Nc1ccc(Cl)cc1F (configuration not stated)	-12%	0%	i	i	-19%	-2%
CCCOCCOC(=O)c1[nH]c2c(c1C)C(=O)CC(c1cc(OC)ccc1OC)C2 (configuration not stated)	5.8µM*	-1%	5.8µM*	5.8µM*	4.1µM*	-13%
CCOC(=O)c1ccc(OCC2c3cc(OC)c(OC)cc3CCN2C(=O)Cc2ccc(F)cc2)cc1 (configuration not stated)	x	-33%	i	i	x	-11%
O=C(NCCC1CCCCN1S(=O)(=O)c1cccs1)C(=O)Nc1ccccc1 (configuration not stated)	-4%	1%	i	i	-16%	32%
O=c1cc(C(F)(F)F)[nH]c2ccc(OC(F)(F)F)cc12	u	-14%	u	u	21µM*	u
O=c1cc(-c2ccccc2)nc(Sc2ccc([N+](=O)[O-])cc2[N+](=O)[O-])[nH]1	-1%	-68%	i	i	-24%	u
O=C(COc1ccccc1Cc1ccccc1)Nc1cccc(S(=O)(=O)N2CCOCC2)c1	-7%	-6%	u	5.2µM*	-10%	-29%
CC(=O)[C@]1(O)Cc2c(O)c3c(c(O)c2[C@@H](O[C@H]2C[C@H](N)[C@H](O)[C@H](C)O2)C1)C(=O)c1ccccc1C3=O	3.3µM*	-107%	0.073µM*	1.8µM*	0.33µM*	28%
COc1ccc(OC)c(-c2nnc3n2N=C(c2ccc(OC(F)F)c(OCC4CC4)c2)CS3)c1	x	-26%	5.8µM*	u	x	u
CSc1ccc(C2NC(=O)c3ccccc3N2)cc1 (configuration not stated)	18µM*	2%	u	u	9.2µM*	-9%
O=C(c1ccco1)N1CCN(CCOCCOc2cccc3ccccc23)CC1	-7%	-33%	i	u	-25%	-25%
CC(C)(C)C(=O)N1CCN(S(=O)(=O)c2ccc3c(c2)OCCCO3)CC1	-19%	-3%	15µM*	u	-12%	-12%
CCOc1ccc2nc(NC(=O)Nc3ccccc3)sc2c1	-3%	-16%	i	i	-22%	-4%
CC(C)CCn1c(=O)c2sccc2n2c(CCCC(=O)Nc3ccc(C(C)C)cc3)nnc12	x	-7%	x	x	x	-12%
c1ccc(-c2nc3ccccc3o2)nc1	6%	-2%	i	i	8%	u
O=C(c1ccco1)N1CCN(c2c(-c3ccccc3)c3cc(Cl)ccc3[nH]c2=O)CC1	u	18µM*	i	i	u	u
SMILES	HT1080NT lethal	HepG2 tox	KB-3-1 tox	KB-V1 MDR tox	HT1080 IDH1KD tx	TGFb inhibitor
O=C(NCc1ccco1)c1ccc2c(c1)N(Cc1ccccc1F)C(=O)c1ccccc1S2(=O)=O	x	-10%	x	x	x	-10%
COc1ccc(/C=C/c2nccc3c2[nH]c2ccccc23)cc1	x	-39%	i	i	x	-11%
Cc1c(CCNC(=O)C(C)(C)C)sc2nc(-c3ccc(F)cc3)nn12	x	-14%	x	x	x	x
COc1ccc2[nH]c(C(O)C(O)c3nc4c(OC)c(OC)ccc4[nH]3)nc2c1OC (configuration not stated)	x	2%	i	i	x	-14%
CCCCN1C(=O)c2ccc(C(=O)Nc3ccc(C)c(S(=O)(=O)N(C)C)c3)cc2C1=O	-12%	-19%	u	12µM*	-12%	-23%
CCOc1ccc2[nH]c(=O)c(CN(Cc3cccs3)Cc3nnnn3C(C)(C)CC)cc2c1	0%	-33%	i	18µM*	-7%	u
CC(C)c1cnc2c(c1SCC(=O)NC(C)(C)C)c(=O)n(C)c(=O)n2C	x	2%	x	x	x	0%
N#Cc1c(Nc2ccccc2C(F)(F)F)s[nH]c1=O	-25%	-53%	i	i	u	20µM*
CCN1/C(=C/C=C/C=C/C=C/c2sc3ccccc3[n+]2CC)Sc2ccccc21	-17%	-16%	16µM*	i	-16%	u
COc1ccccc1C(CC(=O)Nc1ccc(Cl)cc1)c1ccc(OC(C)C)cc1 (configuration not stated)	-14%	-14%	i	u	-17%	3%
COc1ccccc1CCNC(=O)c1ccc(NC(=O)N2CC(C)Sc3ccccc32)cc1 (configuration not stated)	x	-19%	i	i	x	-5%
O=C(Nc1ccccc1Cl)N1CCN(c2ccccn2)CC1	9%	2%	u	16µM*	-6%	0%
O=C(CSc1ncnc2nc[nH]c12)c1ccc2ccccc2c1	23µM*	-32%	i	i	u	-3%
O=C(CSc1cn(CC(=O)N2CCCCC2)c2ccccc12)NCc1ccc(F)cc1	x	-10%	x	x	x	u
